Experimental data from PubChem BioAssay AID1159580 (chemical genetic matrix, 2015).
Hit rate of the full screen: of about 5,500 compounds, about 2,000 (36%) were called active. Not shown: some 18% with an inconclusive outcome. No stated cut-off is given here; in the data, active means normalized growth mostly below about 0.91 (no sharp cut-off); inconclusive means no clear call, values can overlap the other calls; inactive means mostly above about 0.92. Some of the results follow.

Experiment: chemical genetic growth profiling, strain panel (AID 1159580);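 further: tested at 20 µM; growth read once vehicle control cultures reached saturation at 30 °C; 1 = growth at the plate median or of vehicle wells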
Settings: growth OD
[1] = S. cerevisiae deletion strains, locus YHR030C, strain SLT2, stronger effect = lower value

Measured: normalized growth

CN(C)C=Nc1nc2c(s1)CCc1ccccc1-2
inactive: S. cerevisiae deletion strains, locus YAL013W, strain DEP1, stronger effect = lower value 0.953 | S. cerevisiae deletion strains, locus YBR229C, strain ROT2, stronger effect = lower value 0.975 | S. cerevisiae deletion strains, locus YDL101C, strain DUN1, stronger effect = lower value 0.964 | S. cerevisiae deletion strains, locus YDR150W, strain NUM1, stronger effect = lower value 0.934 | S. cerevisiae deletion strains, locus YGR078C, strain PAC10, stronger effect = lower value 0.989 | S. cerevisiae deletion strains, locus YHR087W, strain rtc3, stronger effect = lower value 1.01 | S. cerevisiae deletion strains, locus YJL187C, strain SWE1, stronger effect = lower value 0.972 | S. cerevisiae deletion strains, locus YJR043C, strain POL32, stronger effect = lower value 0.994 | S. cerevisiae deletion strains, locus YJR075W, strain HOC1, stronger effect = lower value 0.957 | S. cerevisiae deletion strains, locus YLR039C, strain RIC1, stronger effect = lower value 0.794 | S. cerevisiae deletion strains, locus YLR058C, strain SHM2 (second series), stronger effect = lower value 0.989 | S. cerevisiae deletion strains, locus YMR219W, strain ESC1, stronger effect = lower value 0.991 | S. cerevisiae deletion strains, locus YMR263W, strain SAP30, stronger effect = lower value 0.977 | S. cerevisiae deletion strains, locus YNL153C, strain GIM3, stronger effect = lower value 0.968 | S. cerevisiae deletion strains, locus YNL322C, strain KRE1, stronger effect = lower value 0.994 | S. cerevisiae deletion strains, locus YNR030W, strain Alg12, stronger effect = lower value 0.899 | S. cerevisiae strains, strain wild type, stronger effect = lower value 0.997
active: S. cerevisiae deletion strains, locus YEL061C, strain CIN8, stronger effect = lower value 0.878 | [1] 0.477 | S. cerevisiae deletion strains, locus YLR085C, strain ARP6, stronger effect = lower value 0.622 | S. cerevisiae deletion strains, locus YLR262C, strain YPT6, stronger effect = lower value 0.811 | S. cerevisiae deletion strains, locus YML094W, strain GIM5, stronger effect = lower value 0.798 | S. cerevisiae deletion strains, locus YNL298W, strain CLA4 (second series), stronger effect = lower value 0.825 | S. cerevisiae deletion strains, locus YPL055C, strain LGE1, stronger effect = lower value 0.799 | S. cerevisiae deletion strains, locus YPL241C, strain CIN2, stronger effect = lower value 0.819 | S. cerevisiae deletion strains, locus YPR135W, strain CTF4, stronger effect = lower value 0.635

NCC1CCCCC1CC(=O)O (stereo not given)
inactive: S. cerevisiae deletion strains, locus YAL021C, strain ccr4, stronger effect = lower value 1.01 | S. cerevisiae deletion strains, locus YAL026C, strain drs2, stronger effect = lower value 1.02 | S. cerevisiae deletion strains, locus YAL030W, strain snc1, stronger effect = lower value 1.03 | S. cerevisiae deletion strains, locus YBL061C, strain skt5, stronger effect = lower value 1.04 | S. cerevisiae deletion strains, locus YBR009C, strain hhf1, stronger effect = lower value 0.988 | S. cerevisiae deletion strains, locus YBR023C, strain chs3, stronger effect = lower value 1.02 | S. cerevisiae deletion strains, locus YBR171W, strain sec66, stronger effect = lower value 1.03 | S. cerevisiae deletion strains, locus YBR231C, strain swc5, stronger effect = lower value 1.01 | S. cerevisiae deletion strains, locus YBR279W, strain paf1, stronger effect = lower value 1.03 | S. cerevisiae deletion strains, locus YCL011C, strain gbp2, stronger effect = lower value 1.02 | S. cerevisiae deletion strains, locus YCL016C, strain dcc1, stronger effect = lower value 1 | S. cerevisiae deletion strains, locus YCL061C, strain MRC1, stronger effect = lower value 1.04 | S. cerevisiae deletion strains, locus YCL069W, strain vba3, stronger effect = lower value 1.02 | S. cerevisiae deletion strains, locus YCR088W, strain abp1, stronger effect = lower value 1.04 | S. cerevisiae deletion strains, locus YDL005C, strain med2, stronger effect = lower value 1.02 | S. cerevisiae deletion strains, locus YDL040C, strain nat1, stronger effect = lower value 1.02 | S. cerevisiae deletion strains, locus YDR001C, strain nth1, stronger effect = lower value 1.02 | S. cerevisiae deletion strains, locus YDR069C, strain doa4, stronger effect = lower value 1.05 | S. cerevisiae deletion strains, locus YDR137W, strain rgp1, stronger effect = lower value 1.03 | S. cerevisiae deletion strains, locus YDR159W, strain sac3, stronger effect = lower value 0.98 | S. cerevisiae deletion strains, locus YDR195W, strain ref2 0.989 | S. cerevisiae deletion strains, locus YDR297W, strain sur2, stronger effect = lower value 1.05 | S. cerevisiae deletion strains, locus YDR334W, strain swr1, stronger effect = lower value 1.02 | S. cerevisiae deletion strains, locus YDR335W, strain msn5, stronger effect = lower value 1.03 | S. cerevisiae deletion strains, locus YDR392W, strain spt3, stronger effect = lower value 0.95 | S. cerevisiae deletion strains, locus YEL003W, strain gim4, stronger effect = lower value 1.03 | S. cerevisiae deletion strains, locus YEL037C, strain rad23, stronger effect = lower value 1.02 | S. cerevisiae deletion strains, locus YEL061C, strain CIN8 (second series), stronger effect = lower value 1.02 | S. cerevisiae deletion strains, locus YER015W, strain faa2, stronger effect = lower value 1.03 | S. cerevisiae deletion strains, locus YER016W, strain bim1, stronger effect = lower value 1 | S. cerevisiae deletion strains, locus YER111C, strain swi4, stronger effect = lower value 1.01 | S. cerevisiae deletion strains, locus YER155C, strain BEM2 (second series), stronger effect = lower value 1.07 | S. cerevisiae deletion strains, locus YFR010W, strain ubp6, stronger effect = lower value 1.02 | S. cerevisiae deletion strains, locus YGL167C, strain pmr1, stronger effect = lower value 1.03 | S. cerevisiae deletion strains, locus YGL173C, strain kem1, stronger effect = lower value 1.04 | S. cerevisiae deletion strains, locus YGL227W, strain vid30, stronger effect = lower value 1.03 | S. cerevisiae deletion strains, locus YGL240W, strain doc1, stronger effect = lower value 1.04 | S. cerevisiae deletion strains, locus YGL253W, strain hxk2, stronger effect = lower value 1.03 | S. cerevisiae deletion strains, locus YHR013C, strain ard1, stronger effect = lower value 1.02 | S. cerevisiae deletion strains, locus YHR027C, strain rpn1, stronger effect = lower value 1.01 | [1] 0.999 | S. cerevisiae deletion strains, locus YHR079C, strain IRE1, stronger effect = lower value 0.997 | S. cerevisiae deletion strains, locus YHR142W, strain chs7, stronger effect = lower value 1.03 | S. cerevisiae deletion strains, locus YJL092W, strain hpr5, stronger effect = lower value 1.03 | S. cerevisiae deletion strains, locus YJL095W, strain BCK1 (second series), stronger effect = lower value 1.02 | S. cerevisiae deletion strains, locus YJL095W, strain BCK1, stronger effect = lower value 0.988 | S. cerevisiae deletion strains, locus YJL115W, strain asf1, stronger effect = lower value 1.03 | S. cerevisiae deletion strains, locus YJL129C, strain trk1, stronger effect = lower value 1.04 | S. cerevisiae deletion strains, locus YJL154C, strain vps35, stronger effect = lower value 1.01 | S. cerevisiae deletion strains, locus YJL164C, strain tpk1, stronger effect = lower value 1.01 | S. cerevisiae deletion strains, locus YJL166W, strain qcr8, stronger effect = lower value 1.05 | S. cerevisiae deletion strains, locus YJR066W, strain TOR1, stronger effect = lower value 0.941 | S. cerevisiae deletion strains, locus YKL160W, strain elf1, stronger effect = lower value 1.04 | S. cerevisiae deletion strains, locus YKR026C, strain gcn3, stronger effect = lower value 1.02 | S. cerevisiae deletion strains, locus YKR091W, strain srl3, stronger effect = lower value 1.02 | S. cerevisiae deletion strains, locus YLL001W, strain dnm1, stronger effect = lower value 1.04 | S. cerevisiae deletion strains, locus YLL026W, stronger effect = lower value 1.01 | S. cerevisiae deletion strains, locus YLL041C, strain sdh2, stronger effect = lower value 1.02 | S. cerevisiae deletion strains, locus YLR027C, strain aat2, stronger effect = lower value 1.04 | S. cerevisiae deletion strains, locus YLR113W, strain HOG1, stronger effect = lower value 0.959 | S. cerevisiae deletion strains, locus YLR221C, strain rsa3, stronger effect = lower value 1 | S. cerevisiae deletion strains, locus YLR258W, strain gsy2, stronger effect = lower value 1.02 | S. cerevisiae deletion strains, locus YLR262C, strain YPT6 (second series), stronger effect = lower value 1.04 | S. cerevisiae deletion strains, locus YLR320W, strain mms22, stronger effect = lower value 1 | S. cerevisiae deletion strains, locus YLR342W, strain FKS1, stronger effect = lower value 1.04 | S. cerevisiae deletion strains, locus YLR357W, strain rsc2, stronger effect = lower value 1.04 | S. cerevisiae deletion strains, locus YLR370C, strain arc18, stronger effect = lower value 1.03 | S. cerevisiae deletion strains, locus YLR384C, strain iki3, stronger effect = lower value 1.02 | S. cerevisiae deletion strains, locus YML120C, strain ndi1, stronger effect = lower value 1.03 | S. cerevisiae deletion strains, locus YMR058W, strain fet3, stronger effect = lower value 1.04 | S. cerevisiae deletion strains, locus YMR125W, strain sto1, stronger effect = lower value 0.985 | S. cerevisiae deletion strains, locus YMR129W, stronger effect = lower value 1.02 | S. cerevisiae deletion strains, locus YMR205C, strain PFK2, stronger effect = lower value 1.04 | S. cerevisiae deletion strains, locus YMR231W, strain pep5, stronger effect = lower value 1.02 | S. cerevisiae deletion strains, locus YNL071W, strain lat1, stronger effect = lower value 1.01 | S. cerevisiae deletion strains, locus YNL183C, strain NPR1, stronger effect = lower value 0.912 | S. cerevisiae deletion strains, locus YNL209W, strain ssb2, stronger effect = lower value 1.03 | S. cerevisiae deletion strains, locus YNL248C, strain rpa49, stronger effect = lower value 1.01 | S. cerevisiae deletion strains, locus YNL322C, strain KRE1 (second series), stronger effect = lower value 1.02 | S. cerevisiae deletion strains, locus YNR049C, strain mso1, stronger effect = lower value 1.02 | S. cerevisiae deletion strains, locus YOR001W, strain rrp6, stronger effect = lower value 1.04 | S. cerevisiae deletion strains, locus YOR070C, strain gyp1, stronger effect = lower value 1.02 | S. cerevisiae deletion strains, locus YOR080W, strain dia2, stronger effect = lower value 1.04 | S. cerevisiae deletion strains, locus YOR083W, strain WHI5, stronger effect = lower value 1.01 | S. cerevisiae deletion strains, locus YOR106W, strain vam3, stronger effect = lower value 1.06 | S. cerevisiae deletion strains, locus YOR231W, strain MKK1, stronger effect = lower value 0.992 | S. cerevisiae deletion strains, locus YOR265W, strain rbl2, stronger effect = lower value 1.03 | S. cerevisiae deletion strains, locus YOR270C, strain vph1, stronger effect = lower value 1.04 | S. cerevisiae deletion strains, locus YOR290C, strain snf2, stronger effect = lower value 1 | S. cerevisiae deletion strains, locus YPL051W, strain arl3, stronger effect = lower value 1.03 | S. cerevisiae deletion strains, locus YPL078C, strain atp4, stronger effect = lower value 1.05 | S. cerevisiae deletion strains, locus YPL106C, strain sse1, stronger effect = lower value 1 | S. cerevisiae deletion strains, locus YPL240C, strain hsp82, stronger effect = lower value 1.02 | S. cerevisiae deletion strains, locus YPL256C, strain CLN2, stronger effect = lower value 0.961
